Compound activity (PubChem BioAssay)
Only a selection was taken, and hits are over-represented in it overall.
CBX7 AlphaScr: CBX7 inhibition, primary AlphaScreen; O95931; AlphaScreen His6-CBX7 / biotin-H3K27me3 peptide binding; hits give low values; normalised signal (fraction of DMSO) (no concentration beside the values); 66,000 tested, 1.1% active; in the data active means normalised signal below about 0.5
Target sequence (O95931 whole entry, looked up): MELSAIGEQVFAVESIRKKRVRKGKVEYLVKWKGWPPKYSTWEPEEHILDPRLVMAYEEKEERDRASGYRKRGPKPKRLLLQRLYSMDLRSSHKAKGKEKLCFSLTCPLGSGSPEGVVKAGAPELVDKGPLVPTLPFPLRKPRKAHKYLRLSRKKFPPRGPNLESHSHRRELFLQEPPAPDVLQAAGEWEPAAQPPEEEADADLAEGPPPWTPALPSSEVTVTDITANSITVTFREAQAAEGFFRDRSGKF
Hits are given with their value; – = inactive.

SMILES	CBX7 AlphaScr
CC(C)c1ccc(-c2csc(NC(=O)CCOc3ccccc3)n2)cc1	–
COCCCNC(=O)c1cc2sc(Cl)cc2n1C	–
CCCCN(CCCC)S(=O)(=O)c1ccc(C(=O)Nc2nnc(CC)o2)cc1	0.051
Cc1nnc(NC(=O)c2ccc(S(=O)(=O)N3CCCc4ccccc43)cc2)o1	0.034
CC1CC(C)CN(S(=O)(=O)c2ccc3c(c2)c(=O)c(C(=O)O)cn3C)C1 (configuration not stated)	–
CCn1c(C(Cc2ccccc2)NC(=O)C(C)(C)C)nc2ccccc21 (configuration not stated)	–
CCCCNC(=O)CC(C(=O)N1CCc2ccccc21)n1ccnc1 (configuration not stated)	–
Cc1ccc(Nc2c(-c3ccccn3)nc3ccc(C)cn23)cc1	0.084
CCOc1ccc(CNC(=O)CCc2nc(-c3ccc(C)cc3)no2)cc1	–
O=C1c2cccnc2C(Nc2ccc(Cl)cc2)N1Cc1ccc(F)cc1 (configuration not stated)	0.37
CC1(C)CC(=O)c2cc(C(=O)Nc3ccccc3)c(=O)n(-c3ccc(Cl)cc3)c2C1	–
COc1ccc(-n2ccnc2SCC(=O)Nc2cc(Cl)ccc2OC)cc1	–
Cc1ccc(Cl)cc1NC1c2ncccc2C(=O)N1Cc1ccc(F)cc1 (configuration not stated)	–
O=C(NCc1ccc2c(c1)OCO2)c1ccc2c(=O)n(CCc3ccccc3)c(=O)[nH]c2c1	–
CCc1ccc(NC(=O)N(CCC(C)C)C2CCN(C(C)C)CC2)cc1	–
Cc1nc2c(C(=O)NCc3ccc(F)cc3)cnn2c(C)c1Cc1cccc(Br)c1	–
CCc1ccc(NC(=O)CN(c2ccc(C(C)C)cc2)S(=O)(=O)c2c(C)noc2C)cc1	–
O=C(CCCN1C(=O)CSc2ncccc21)NCCC1=CCCCC1	–
COc1ccc(NC(CNS(=O)(=O)c2ccc(Cl)cc2)c2ccccc2)cc1 (configuration not stated)	–
O=C1CN(C(=O)Cc2ccccc2)C(c2ccc(F)cc2)c2cc(Cl)ccc2N1 (configuration not stated)	–
Cc1ccccc1OCc1nc(C#N)c(NCCCn2ccnc2)o1	–
CCn1cc(C(=O)NCc2ccc(F)cc2)c2cc(OC)c(OC)cc2c1=O	–
Cc1ccc(Nc2c(-c3ccccn3)nc3ccc(Br)cn23)cc1	–
COc1cc(OC)cc(OCC(O)Cn2cnc3cc(C)c(C)cc32)c1 (configuration not stated)	–
CCOc1ccc2nc(N3CCCC(C(=O)N4CCN(c5ccc(OC)cc5)CC4)C3)sc2c1 (configuration not stated)	–
SMILES	CBX7 AlphaScr
N#Cc1ccc(NC(=O)c2cc(-c3ccc(F)cc3)on2)cc1	–
CN(Cc1ccccc1)c1oc(COc2ccccc2F)nc1C#N	0.417
CCn1c(NC(=O)C23CC4CC(C2)CC(n2cnc(Cl)n2)(C4)C3)nc2ccccc21	–
CCC(C)(C)C1CCc2oc3ccc(NS(=O)(=O)c4cccs4)cc3c2C1 (configuration not stated)	0.42
COc1ccc(-n2cnc3cc(NCc4ccccc4OC)ccc32)cc1	0.31
Nc1nc(CSc2ncn[nH]2)cs1	–
O=C(CSc1ccc2nnc(-c3ccccc3)n2n1)N1CCOCC1	–
COc1ccc(-c2nc(C(=O)NCCc3ccc(Cl)cc3)c(C)o2)cc1OC	–
COc1ccc(-c2nnc(NC(=O)c3ccc(S(=O)(=O)N(C)c4ccccc4)cc3)o2)cc1	–
COc1ccc(CN2C(=O)c3cccnc3C2Nc2ccc(OC)c(Cl)c2)cc1 (configuration not stated)	0.16
Fc1ccc(CSc2nc3ccncc3n2Cc2cccc(Cl)c2)cc1	–
CCN(CCCNC(=O)c1cn(C)c(=O)c2c1c1ccccc1n2C)c1cccc(C)c1	–
Oc1ccc(-c2nc(-c3ccccc3)c(-c3ccc(F)cc3)[nH]2)cc1O	–
Cc1cc(C(=O)NCCN(CC(C)C)CC(C)C)n(-c2ccccc2)n1	–
COc1ccc(OC)c(NC2c3ccccc3C(=O)N2c2ccccn2)c1 (configuration not stated)	–
Cc1ccc(-n2ncc3c(NCCO)ncnc32)c(C)c1	–
Cc1ccc2nc(-c3c[nH]c4ccccc34)c(Nc3ccc(F)cc3)n2c1	–
CCOc1ccc2nc(N3CCCC(C(=O)NCCCN4CCN(C)CC4)C3)sc2c1 (configuration not stated)	0.437
CCc1ccccc1NC(=O)c1nn2c(C(F)(F)F)cc(-c3ccccc3)nc2c1Br	–
CC1CCCCN1CCCNC(=O)c1cc(-c2ccncc2)nc2ccccc12 (configuration not stated)	–
COc1ccc(OC)c(NC(=O)c2c(NCc3sccc3C)sc3c2CCCC3)c1	0.49
CCCCN(CCCNC(=O)c1cc(-c2ccncc2)nc2ccccc12)c1ccccc1	–
CC1CCN(S(=O)(=O)c2ccc(C(=O)Nc3ccccc3-c3nc4ccccc4s3)cc2)CC1	–
COCc1nnc(NC(=O)c2ccc(S(=O)(=O)N3CCCC3)cc2)o1	–
COc1ccccc1NC(=O)CCN1CCN(C/C=C/c2ccccc2)CC1	–
SMILES	CBX7 AlphaScr
Cc1ccc2nc(-c3ccccn3)c(Nc3ccc(C(C)C)cc3)n2c1	–
CCOc1ccc(CNc2ccc3c(c2)ncn3-c2ccc(OC)cc2)cc1	–
Cc1cc(NS(=O)(=O)c2ccc3c(c2)CCC(=O)N3)ccc1Br	–
CCN1CCN(c2cc(C)nc3c(-c4ccccc4OC)c(C)nn23)CC1	–
Cc1ccc(NC(=O)COCc2cc(-c3ccc(F)cc3)on2)cc1	–
CC1CCN(c2nc3nonc3nc2Nc2ccc3c(c2)OCO3)CC1	–
CCOP(=O)(OCC)c1nc(-c2ccc(Cl)cc2Cl)oc1NCc1ccccc1	–
COc1ccc(C)cc1S(=O)(=O)NCCc1c(C)[nH]c2ccc(F)cc12	–
Cc1ccc(Cl)cc1-n1c(CCC(=O)O)ccc1-c1ccccc1	–
O=C(CSc1nnc(-c2cccnc2)o1)Nc1ccc(Br)cc1	–
O=C(O)c1ccc(NC(=O)c2cccc(N3C(=O)c4ccccc4C3=O)c2)cc1	–
N#Cc1nc(COc2ccccc2)oc1N1CCCCC1	–
Cc1nc2c(C(=O)NC3CCCCC3)cnn2c(C)c1Cc1c(F)cccc1Cl	–
Cc1ccccc1NC(=O)C1CCCN(S(=O)(=O)c2c(C)noc2/C=C/c2cccs2)C1 (configuration not stated)	–
Cc1ccc(Nc2c(-c3c[nH]c4ccccc34)nc3ccc(Br)cn23)cc1	0.49
COc1cccc(-c2cc(C(=O)Nc3c(F)cc(F)cc3Br)no2)c1	–
O=C(CN1C(=O)c2ccccc2C1=O)Nc1nc(-c2ccc3c(c2)OCO3)cs1	–
c1cc2c(cc1Nc1nc3nonc3nc1Nc1ccc3c(c1)OCO3)OCO2	0.37
COC(=O)c1c[nH]n2c(NC3CCC(C)CC3)c(-c3ccc(OC)c(OC)c3)nc12 (configuration not stated)	0.269
CN(C)C(=O)c1cnn(-c2ccccc2)c1NC(=O)c1ccc(Br)cc1	–
COc1cc(NC(=O)Cn2c(SCc3cccc(F)c3)nc3ccncc32)cc(OC)c1	–
O=C(CN1CCCCCC1)Nc1c2c(nc3c1CCC3)CCCC2	0.0744
COc1ccc(OC)c(NC(=O)CSc2nccn2-c2ccc(F)cc2)c1	0.48
CC1CCCCC1NC(=O)C(C)C1Sc2ccccc2NC1=O (configuration not stated)	–
COc1ccccc1OCc1nc(C#N)c(NCCc2ccccc2)o1	–
CC(Nc1oc(COc2ccccc2F)nc1C#N)c1ccccc1 (configuration not stated)	–
COc1ccc(Cl)cc1S(=O)(=O)NCCc1c(C)[nH]c2ccc(C)cc12	0.48
